Bioassay records (PubChem BioAssay)
MCL1 BIM primary = inhibitors of human MCL1 binding to BIM-BH3 peptide; 320,000 compounds, 0.68% hits; inhibition, % at 10.9 µM; AID 2057; GST-MCL1 / FITC-Bim-BH3 fluorescence polarization; Q07820;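 active means inhibition above the mean inhibition of all tested compounds plus 3 SD, set per campaign, cut at about 40% in these data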;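 further: 0% = DMSO wells and 100% = unlabeled Bim-BH3 peptide control; higher means more loss of mP so more displacement of Bim peptide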
eLon inh = inhibitors of E. coli Lon protease | inhibition, % at 7.94 µM | 360,000 compounds, 0.42% hits | purified E. coli Lon protease, fluorescence polarization | P0A9M0 | AID 602123; in the data active means inhibition above about 13%, passing the limit was not always enough;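 further: 0% = enzyme with probe and DMSO and 100% = no enzyme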
BCLXL inh = blocks human Bcl-xL binding to Bim BH3 peptide | Q07817 | GST-Bcl-xL / FITC-Bim BH3 peptide fluorescence polarization | inhibition, % at 10.9 µM | 320,000 compounds, 0.7% hits | AID 2129;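 active means inhibition above the mean of all tested compounds plus 3 SD, cutoff set per campaign, cut at about 30% in these data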;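 further: 0% = DMSO wells and 100% = unlabeled Bim-BH3 peptide competitor; inhibitors lower millipolarization by displacing the labeled peptide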
GLD-1 RNA inh = GLD-1-TGE RNA interaction inhibition (C. elegans); Q17339; purified GLD-1 + fluorescein TGE RNA, fluorescence polarization; inhibition, % at 5.96 µM; 320,000 compounds, 0.44% hits; AID 2280;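 active means percent inhibition above a per-plate cutoff, the plate mean of test compounds plus 3 SD, cut at about 30% in these data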;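 further: 0% = DMSO wells with GLD-1 and probe and 100% = wells lacking GLD-1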
Target sequence (Q17339 whole entry, looked up): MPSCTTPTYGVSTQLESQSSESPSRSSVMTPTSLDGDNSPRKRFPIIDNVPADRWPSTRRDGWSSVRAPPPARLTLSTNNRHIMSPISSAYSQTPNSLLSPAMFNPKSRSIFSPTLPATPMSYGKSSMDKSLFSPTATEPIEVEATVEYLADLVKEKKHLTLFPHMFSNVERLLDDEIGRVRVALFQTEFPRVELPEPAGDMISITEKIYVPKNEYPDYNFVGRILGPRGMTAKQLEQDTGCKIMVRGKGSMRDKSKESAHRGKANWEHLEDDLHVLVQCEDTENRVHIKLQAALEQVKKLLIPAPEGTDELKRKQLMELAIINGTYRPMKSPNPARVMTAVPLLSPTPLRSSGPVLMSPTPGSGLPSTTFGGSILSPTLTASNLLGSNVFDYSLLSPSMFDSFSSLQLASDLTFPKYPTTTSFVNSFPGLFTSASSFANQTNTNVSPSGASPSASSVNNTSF
MEX-5 binding = C. elegans MEX-5 TCR-2 RNA binding activity | Q9XUB2 | MEX-5/FITC-TCR2 RNA binding, fluorescence polarization; active compounds read low | activity score (negative = inhibition of binding), % at 10 µM | 300,000 compounds, 0.38% hits;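 active means inhibition past about -25% in most replicates, and total fluorescence under double the plate's negative control median, limit read from the data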;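 further: 0% = DMSO and -100% = 5 µM competing unlabeled TCR2 RNA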
EBV gp42 block = blocks Epstein-Barr virus glycoprotein 42 binding; Q1HVG2; Fluorescence polarization binding assay, mP read-out; inhibition, % (tested at 21.74 µM); 220,000 compounds, 0.42% hits; AID 1085; in the data active means inhibition above about 50%
eLon confirm = E. coli Lon inhibition confirmation; shares compounds with eLon inh; purified E. coli Lon, fluorescence polarization; inhibition, % at 7.94 µM; 1,400 compounds, 31% hits; AID 602230; in the data active means inhibition above about 16%;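 further: 0% = enzyme with probe and DMSO and 100% = no enzyme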
Active calls of the source: *; i = inactive; ? = inconclusive; . = no result given; + = active, no number. Rows were chosen to be rich in hits. Some 1.5% of all compounds tested hit in one or more screens of this group.

SMILES	MCL1 BIM primary	eLon inh	BCLXL inh	GLD-1 RNA inh	MEX-5 binding	EBV gp42 block	eLon confirm
Cc1cc2cc(CNC(=S)Nc3ccc(OC(F)(F)F)cc3)ccc2n1C	12	19*	8	8	-3	0	19*
O=C(COC(=O)c1cnccn1)Nc1c(Cl)cc(Cl)cc1Cl	-3	-22	2	0	.	.	.
COC(=O)c1c(C(=O)OC)c2n(c1C)Cc1ccccc1C2	15	123*	12	13	?	1	-36
O=C(NC1CCCC1)c1cnc2n(c1=O)CCS2	-1	-25	0	6	-3	-12	.
CN1C(=O)CC(Nc2cccc3cccc(N)c23)C1=O (stereo not given)	15	21*	9	2	-1	-9	8
CC(=O)Nc1ccc(S(=O)(=O)NCc2ccc3[nH]c(C)cc3c2)cc1	11	19*	9	9	0	-10	7
CCOC(=O)c1cnc2cc(C)ccn2c1=O	0	-5	3	5	5	-7	.
O=C1CCCc2ccccc2N1Cc1ccc(Cl)cc1Cl	-6	18*	-2	0	2	-9	-1
CC(Oc1ccccc1)C(=O)N1CCN(c2ccc(N3CCCCCC3)nn2)CC1 (stereo not given)	2	7	7	-1	-2	.	.
O=C(CSc1ccc2c(c1)OCCO2)NC(=O)NC1CCCC1	-4	1	-1	-3	0	-12	.
CCOC(=O)c1sc2ncnc(NCc3ccco3)c2c1C	-4	-43	0	-2	-3	-23	.
Cc1ccc(NC(=S)NCc2ccc(Cl)cc2)c(C)c1	13	17*	3	0	6	.	-47
CC(C)C[C@H](NC(=O)N1CCN(c2ccccc2)CC1)C(=O)O	4	-12	4	-2	-1	-11	.
COc1ccc(CCN2C(=O)CC(N3CCN(S(=O)(=O)c4ccccc4)CC3)C2=O)cc1 (stereo not given)	8	12*	6	-1	-2	-2	-8
CCC(C)(C)NC(=O)C(c1cccc(OC)c1OC)N(C(=O)CCC(=O)Nc1cc(C)on1)C(C)C (stereo not given)	6	21*	2	-2	2	.	5
CCOc1cc(C2C(C#N)=C(N)OC(C)=C2C(C)=O)cc(Br)c1O (stereo not given)	138*	24*	115*	88*	-69*	51*	13
COc1ccc(C2=CC(c3ccco3)n3ncnc3N2)cc1 (stereo not given)	.	49*	.	.	.	88*	69*
Cc1cccc(NC(=O)CSc2cc(C(=O)c3nccn3C)c3ccccc3n2)c1	-1	6	0	0	-1	-17	.
O=C(COC(=O)c1cc[n+]([O-])cc1)Nc1cccc(Cl)c1Cl	3	16*	13	-7	-2	-6	-9
C=CCc1cccc(/C=N/c2ncn[nH]2)c1O	14	8	4	-2	2	-14	.
CCCCNc1ccc2c3c(cccc13)C(=O)N(CCCC)C2=O	.	135*	.	.	?	181*	i
CCOC(=O)Cn1cnc2sc(C(=O)OC)c(C)c2c1=O	9	0	7	-1	3	-24	.
CC(C)c1ccc(Nc2c([N+](=O)[O-])c(=O)n(C)c3ccccc23)cc1	3	-5	7	4	2	4	.
O=C1CCCN1CCCNS(=O)(=O)c1ccc(Cl)c(C(=O)N2CCOCC2)c1	-1	-1	-2	7	2	-18	.
CCOC(=O)C(C)Sc1nnc(Cc2cc(=O)[nH]c(=O)[nH]2)n1-c1ccc(Cl)cc1 (stereo not given)	12	24*	18	24	-5	-9	8
SMILES	MCL1 BIM primary	eLon inh	BCLXL inh	GLD-1 RNA inh	MEX-5 binding	EBV gp42 block	eLon confirm
CSc1nc(NCc2ccccc2)c2c3c(sc2n1)CN(C)CC3	8	-4	7	1	-6	3	.
COc1cccc2sc(NC(=O)c3ccc(Br)s3)nc12	-1	6	-1	-1	-4	-10	.
CC(=O)N1CCN(S(=O)(=O)c2ccc(S(=O)(=O)N3CCCC(C)C3)cc2)CC1 (stereo not given)	-3	22*	2	0	-1	.	-14
O=C(NCC1CCCN1S(=O)(=O)c1cccs1)C(=O)Nc1ccccc1Cl (stereo not given)	9	22*	11	-1	4	.	-15
COC(=O)c1[nH]c2ccccc2c1NC(=O)/C=C/c1ccc2c(c1)OCO2	4	-23	1	-1	1	-25	.
Nc1ccc2c(c1)-c1ccccc1S(=O)(=O)N2	38	17*	29	19	-41*	-15	-13
Cc1oc2c(cc(NS(=O)(=O)c3ccc(F)cc3)c3ccccc32)c1C(=O)O	23	-16	22	1	-9	.	.
O=C(O)c1cc(-c2ccccc2)n(-c2ccccc2)n1	3	7	6	6	2	-12	.
COc1cccc(NC(=S)NCc2ccc3c(c2)cc(C)n3C)c1	.	9	.	.	-4	-7	.
COCCNc1nc(C)cc(-c2cc(C(=O)Nc3ccccc3)on2)n1	4	29*	2	-5	2	.	3
COCCn1c2nc(=O)n(-c3ccccc3)c(=O)c-2nc2ccccc21	.	+	.	.	.	.	+
O=C(Nc1cccc(C(=O)N2CCCCC2)c1)c1ccc(Cl)cc1	1	17*	-2	3	0	.	5
O=C(NC(=S)Nc1ccc2c(c1)OCCO2)c1ccccc1F	3	36*	6	-2	-1	-3	-3
COc1ccc(C2=CC3=C(Br)C(=O)C(C)(O)C(=O)C3=CO2)cc1 (stereo not given)	18	7	23	9	-7	-1	.
O=C(O)CC/C(=C\c1ccc2c(c1)OCO2)c1nc2ccccc2s1	9	26*	13	28	-4	.	-17
Nc1c(Cl)cc(-c2[nH]c3cc(C(=O)NCCO)ccc3c(=O)c2O)cc1Cl	18	+	2	3	?	.	193*
C=CCc1cccc(C=Nc2c[nH]c(=O)[nH]c2=O)c1O	3	4	3	7	0	.	.
C[C@H](NC(=O)[C@@H]1CSC2c3ccccc3C(=O)N21)C(=O)NCCc1ccc(F)cc1 (stereo not given in full)	4	23*	4	6	-1	.	-3
O=C1ON=C(c2ccccc2)/C1=C/c1cccnc1	.	17*	.	.	.	8	3
COc1cccc(OCC(O)CN2CCN(c3ccc(F)cc3)CC2)c1 (stereo not given)	8	20*	4	1	4	.	-14
